Screening results (PubChem)
SARS PLpro yeast = SARS-CoV PLP inhibition in yeast | S. cerevisiae expressing SARS-CoV PLpro, growth rescue | Potency, µM (doses to about 32.9 µM), for the others: at the highest dose activity, positive = growth rescue, usual class: activators | actives 0.19% (n = 330,000) | AID 485353; calls by dose curve; note: 0% is about no effect; nearly all actives have a fitted effect of over 55% in size
Pf growth 48h = P. falciparum growth inhibition at 48 hours (one generation). actives 5.9% (n = 310,000). P. falciparum luciferase growth in erythrocytes, 48 h. AID 504832. Potency, µM (highest dose often 28.7 µM), for the others: at the highest dose activity change, negative = inhibition, most hits filed as inhibitors; note: % is set by controls: 0 for no effect and ±100 for the full control effect
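Luminescence readout; reporter = integrated firefly luciferase in P. falciparum. RBC culture at 2% hematocrit, 0.1% parasitemia final, 37 C/5% CO2; decreased signal taken as growth inhibition.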
Sm TGR inh = blocks Schistosoma mansoni thioredoxin glutathione reductase. Potency, µM (highest dose often 114 µM), without a hit: at the highest dose activity change, negative = inhibition, usual class: inhibitors. actives 3% (n = 360,000). Q962Y6. purified TGR, DTNB reduction, TNB absorbance 405 nm; note: % is set by controls: 0 for no effect and ±100 for the full control effect; nearly all actives have a fitted effect of over 60% in size
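Kinetic colorimetric format: TGR-catalysed, NADPH-driven DTNB reduction monitored via TNB absorbance. Enzyme dispensed at 20 nM; compound exposure 15 min at room temperature before reaction start.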
Pf growth 96h = P. falciparum growth inhibition at 96 hours | P. falciparum luciferase reporter growth, 96 h | AID 504834 | Potency, µM (highest dose often 28.7 µM), for the others: at the highest dose activity change, negative = inhibition, usual class: inhibitors | actives 6.9% (n = 320,000); note: % is set by controls: 0 for no effect and ±100 for the full control effect
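Erythrocytes infected with luciferase-expressing P. falciparum were dispensed at 2% hematocrit and 0.05% parasitemia (final), then incubated with compounds 96 hours at 37 C in 5% CO2. Luminescence after detection reagent addition reported growth.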
* = called active by the depositor; ? = inconclusive; . = no result given; [ ] = remark or other dose. Rows were chosen to be rich in hits. Some 12% of all compounds tested hit in one or more screens of this group. Unless noted, calls come from the whole dose curve; as a rule, active = well fitted curve in the direction sought with a large enough effect; inconclusive = small, poorly fitted or top-dose-only effect, or another doubt; inactive = no such curve, though single readings can be large; an effect the other way counts as inactive or inconclusive. Potency is the fitted concentration of half-maximal effect.

SMILES | SARS PLpro yeast | Pf growth 48h | Sm TGR inh | Pf growth 96h
COc1ccccc1NCN1C(=O)CCC1=O | -10% | 29% | -2% | 29%
O=C(C[n+]1cc(-c2ccccc2)n2c1CCC2)N1c2ccccc2Sc2ccccc21 | 0% | 4.1µM* | 5% | ?
CC1(C)C=Cc2c(c3c(c4c(=O)c(-c5ccc(O)cc5)coc24)OC(C)(C)CC3)O1 | -6% | ? | -22% | 9.3µM*
N#Cc1c(N2CCOCC2)nc(-c2ccco2)c2c1CCCC2 | -4% | -27% | 2.8µM* | 64%
CN1C(=O)N(CC(=O)Nc2cccc(S(=O)(=O)N(C)c3ccccc3)c2)C(=O)C12CCCCC2 | 1% | 15µM* | 1% | ?
Cc1ccccc1NC(=O)c1c(C)[nH]c(=S)c(C#N)c1-c1ccco1 | -9% | -16% | -15% | 0%
COc1ccc(Cn2c(-c3ccc(OC)cc3)nc3c(c(=O)c4ccccc4n3C)c2=O)cc1 | -24% | 12µM* | 7% | 9.3µM*
CC(C)Oc1ccc(C(=O)Nc2ncn[nH]2)cc1 | 3% | 52% | 8% | 10µM*
CCc1ccc(NC(=O)CS(=O)CC(=O)Nc2ccc(-n3cnnn3)c(C)c2)cc1 (configuration not stated) | 7% | 8% | -13% | -6%
COc1cccc(-n2cc(C(=O)NCc3ccccc3OC)c3ccccc3c2=O)c1 | . | . | -10% | .
CCOCCCN1C(=O)C(=O)N(CC(=O)N2c3ccccc3NC(=O)CC2C)C1=O (configuration not stated) | -11% | -21% | 3% | -6%
Cc1ccc(NC2(c3nnnn3-c3c(C)cccc3C)CCCCC2)cc1 | -88% | 13µM* | -2% | ?
O=S(=O)(Nc1ccccc1C(F)(F)F)c1ccc(-c2ccccn2)s1 | -9% | 1% | 9% | 18%
Cc1ccc(NC(=O)C2CCCN2S(=O)(=O)c2ccc3c(c2)CCCC(=O)N3)cc1C (configuration not stated) | . | . | -3% | .
CCC1CCC(C(=O)NC(C(=O)Nc2ccc3c(c2)OCCO3)C(C)C)CC1 (configuration not stated) | 6% | . | -23% | 9.3µM*
Cc1ccccc1CSc1cn(CC(=O)N2CCCCC2)c2ccccc12 | . | . | 2% | .
Cc1ccc(-n2c(SCC(=O)Nc3ccc4c(c3)OCCO4)nc3c([nH]c4ccccc43)c2=O)cc1 | . | . | -23% | .
Cc1cc(C)c(/C=C/c2onc(C)c2S(=O)(=O)N2CCC(C(=O)NCc3ccco3)CC2)c(C)c1 | . | . | -2% | .
COc1ccc(C(=O)N2CCc3ccc(NC(=O)c4ccccn4)cc3C2)cc1F | -17% | ? | 14% | -11%
CCSc1nnc(NC(=O)CCN2C(=O)C3CCCCC3C2=O)s1 (configuration not stated) | -2% | 22% | -2% | -35%
N/C(CS(=O)(=O)c1ccccn1)=N\OC(=O)c1ccccc1Cl | 0% | 62% | 40µM* | 156%
COCCn1c(-c2ccccc2)nc2c(c(=O)c3ccccc3n2C)c1=O | -1% | ? | -1% | 15µM*
CCOc1ccccc1NC(=O)N1CCCC(c2nc3c(nnn3Cc3ccc(C)cc3)c(=O)[nH]2)C1 (configuration not stated) | -4% | 4.1µM* | 1% | 0%
COc1ccc(CN(C(=O)c2cc3ccccc3oc2=O)C2CCS(=O)(=O)C2)cc1OC (configuration not stated) | -2% | 15% | -13% | 38%
COc1ccc(C(c2oc(CO)cc(=O)c2O)c2oc(CO)cc(=O)c2O)cc1OC | 7.9µM* | 10% | ? | -58%
CCN(CC)S(=O)(=O)c1ccc(Cl)c(NC(=O)COC(=O)c2ccc([N+](=O)[O-])o2)c1 | -3% | -8% | 6.3µM* | ?
C/C(CC(=O)Nc1ccc(Cl)c(C(F)(F)F)c1)=N\NC(=O)c1cccc(O)c1 | -9% | 12µM* | 12% | -1%
N#Cc1c(-c2ccccc2)nc2n(-c3ccccc3)nc(C(=O)Nc3ccccc3)n2c1=O | 10% | . | 3% | 0.74µM*
